Sampled rows, rich in hits. Any-hit rate of the full collection: about 4.5%.
NR3A LBD binder: modulators (binders) of human NR3A ligand-binding domain | NR3A LBD differential scanning fluorimetry, Tm shift; 0% = protein alone, 100% = glycine-bound protein | Tm shift relative to glycine control, % at 25 µM | 340,000 tested, 2.5% active | AID 1259313;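 active = melting temperature shift of at least 10% of the positive control shift, at one fixed dose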
EBNA-1 inhibitor: blocks EBNA-1 binding to DNA; inhibition, % at 14.8 µM; EBNA-1 DNA binding, fluorescence polarization; 300,000 tested, 0.34% active; AID 1950; in the data active = inhibition above about 28%
ZTA counter: blocks Epstein-Barr virus ZTA, an EBNA-1 counter-screen. 320,000 tested, 0.15% active. inhibition, % at 11 µM. ZTA-DNA binding, fluorescence polarization. P03206. AID 2234; in the data active = inhibition above about 33%
dFosB activator: enhances mouse delta FosB homodimer DNA binding. activation, % at 25 µM. purified delta FosB, TAMRA-CDK5 oligo fluorescence polarization; percent of positive-control signal above neutral wells. 340,000 tested, 0.99% active. P13346;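 active = mean activation above about 17%, with every replicate also reaching it, limit read from the data, passing the limit was not always enough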
TPT1 inhibitor: C. albicans TPT1 enzyme inhibition. recombinant caTPT1, FP RNA substrate dephosphorylation. inhibition, % at 5 µM. 300,000 tested, 0.81% active;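 active = inhibition above the mean of all tested compounds plus 3 SD, set per screening campaign, cut at about 24% in these data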;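 note: plate controls were DMSO alone for no effect and ferristatin control at 100 nM for full effect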
Rpn11 inh: inhibitors of human proteasome Rpn11 | O00487 | human 26S proteasome, Ub4-pepOG fluorescence polarization; 20S core pre-blocked with epoxomicin | inhibition, % at 20 µM | 360,000 tested, 0.59% active;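 active = inhibition at 20 µM, scaled to each plate's controls, above about 33%, limit read from the data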
Target sequence (O00487 whole entry, looked up): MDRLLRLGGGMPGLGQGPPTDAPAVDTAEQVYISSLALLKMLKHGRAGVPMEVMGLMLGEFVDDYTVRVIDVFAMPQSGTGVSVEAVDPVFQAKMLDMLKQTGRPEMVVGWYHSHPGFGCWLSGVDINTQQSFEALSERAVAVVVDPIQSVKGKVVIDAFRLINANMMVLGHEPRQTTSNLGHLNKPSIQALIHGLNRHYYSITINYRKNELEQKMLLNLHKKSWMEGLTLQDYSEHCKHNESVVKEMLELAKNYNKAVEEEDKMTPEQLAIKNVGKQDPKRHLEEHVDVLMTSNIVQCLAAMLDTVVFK
Active calls of the source: *.

How did Cc1cccc(NC(=S)NCCSc2ccc(Cl)cc2)c1 do in these assays?
NR3A LBD binder: 14*; EBNA-1 inhibitor: -3; ZTA counter: -16; dFosB activator: -15; TPT1 inhibitor: 1; Rpn11 inh: 2

How did O=C(Nc1ccc(N2CCOCC2)cc1)Nc1ccc(Cl)c(Cl)c1 do in these assays?
NR3A LBD binder: 33*; EBNA-1 inhibitor: 6; ZTA counter: 11; dFosB activator: -20; TPT1 inhibitor: 1; Rpn11 inh: 2

What do the screens show for `COC(=O)c1ccc(NC(=S)Nc2ccc(O)cc2)cc1`?
NR3A LBD binder: 20*; EBNA-1 inhibitor: 2; ZTA counter: 1; dFosB activator: 0; TPT1 inhibitor: -1; Rpn11 inh: 1

How did COc1ccc(NC(=O)c2ccco2)cc1NC(=O)c1ccccc1F do in these assays?
NR3A LBD binder: -1; EBNA-1 inhibitor: -2; ZTA counter: 13; dFosB activator: -4; TPT1 inhibitor: -3; Rpn11 inh: 3

Results for COc1cc(OC)c2ccc(=O)oc2c1C(CCN1CCOCC1)c1ccc2c(c1)OCO2 (stereo unspecified) ?
NR3A LBD binder: 15*; dFosB activator: 6; Rpn11 inh: -11

What do the screens show for `COc1ccc(NC(=O)C(NC(=O)c2ccc(C)cc2)c2ccccc2)cc1` (stereo unspecified)?
NR3A LBD binder: -1; EBNA-1 inhibitor: -5; ZTA counter: -12; dFosB activator: -4; TPT1 inhibitor: 1; Rpn11 inh: -11

How did O=c1[nH]c(N/N=C\c2ccc3c(c2)OCO3)nc2ccccc12 do in these assays?
NR3A LBD binder: -5; EBNA-1 inhibitor: -7; ZTA counter: -1; dFosB activator: 34*; TPT1 inhibitor: -1; Rpn11 inh: -7

What do the screens show for `CCN(CC)CCn1c2ccccc2c2cnc(N=CN(C)C)c(C#N)c21`?
NR3A LBD binder: -1; EBNA-1 inhibitor: -2; ZTA counter: 19; dFosB activator: 29*; TPT1 inhibitor: 3; Rpn11 inh: 2

How did O=C(/C=C/c1ccc(O)cc1)c1ccc(O)cc1O do in these assays?
NR3A LBD binder: 28*; EBNA-1 inhibitor: 7; ZTA counter: 21; dFosB activator: 0; TPT1 inhibitor: 2; Rpn11 inh: -1

Results for CCN(CC)C(=O)COCc1cc(-c2ccc3c(c2)OCO3)on1 ?
NR3A LBD binder: 2; EBNA-1 inhibitor: -16; ZTA counter: -1; dFosB activator: -7; TPT1 inhibitor: -1; Rpn11 inh: -3

How did COc1cc(NC(=O)c2ccccc2Cl)ccc1NC(=O)c1cccs1 do in these assays?
NR3A LBD binder: 0; EBNA-1 inhibitor: 15; ZTA counter: 0; dFosB activator: -7; TPT1 inhibitor: 0; Rpn11 inh: 2

What do the screens show for `COC(=O)c1c(N)sc(C(=O)NCCc2ccccc2)c1C`?
NR3A LBD binder: 9; dFosB activator: -10; Rpn11 inh: 4

What do the screens show for `COc1ccc(CC(=O)Nc2ccc(C(=O)NCC(C)C)cc2)cc1`?
NR3A LBD binder: 0; EBNA-1 inhibitor: -7; ZTA counter: -7; dFosB activator: 28*; TPT1 inhibitor: 1; Rpn11 inh: 5

Results for Cc1ccccc1N/N=C/c1sc(=O)n(Cc2cccc(C(=O)O)c2)c1Cl ?
NR3A LBD binder: -1; EBNA-1 inhibitor: 1; ZTA counter: 15; dFosB activator: -11; TPT1 inhibitor: 3; Rpn11 inh: 6

How did CS(=O)(=O)c1ccccc1C(=O)Nc1cccc2ncccc12 do in these assays?
NR3A LBD binder: -1; EBNA-1 inhibitor: -6; ZTA counter: 1; dFosB activator: -3; TPT1 inhibitor: -7; Rpn11 inh: -9

Results for Oc1ccc(Nc2nc(-c3ccccc3)nc3ccccc23)cc1 ?
NR3A LBD binder: 42*; EBNA-1 inhibitor: 1; ZTA counter: -5; dFosB activator: 9; TPT1 inhibitor: -3; Rpn11 inh: -2

Results for CN1/C(=C\C(=O)Nc2ccc(Br)cc2)C(C)(C)c2ccccc21 ?
NR3A LBD binder: 19*; EBNA-1 inhibitor: 4; ZTA counter: 0; dFosB activator: -4; TPT1 inhibitor: -1; Rpn11 inh: 2

How did O=C(Nc1ccc(Cl)c(C(F)(F)F)c1)C1Cc2c(-c3ccc4c(c3)OCO4)ccnc2O1 (stereo unspecified) do in these assays?
Rpn11 inh: -2

Compound activity (PubChem)
